From PubChem
Rows were chosen to be rich in hits. Some 2.3% of all compounds tested hit in one or more screens of this group.
Rango complex inh: Rango-importin beta binding inhibition. Q14974. Rango CFP/YFP FRET sensor + importin beta, 45 min. Potency, µM (top dose mostly 92.2 µM), without a hit: at the top dose inhibition of complex formation. hit rate 0.031% among 340,000; calls by dose curve;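 also: 0% = DMSO wells and 100% = buffer wells lacking importin beta; nearly all actives have a fitted effect of over 15% in size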
Target sequence (Q14974 whole entry, looked up): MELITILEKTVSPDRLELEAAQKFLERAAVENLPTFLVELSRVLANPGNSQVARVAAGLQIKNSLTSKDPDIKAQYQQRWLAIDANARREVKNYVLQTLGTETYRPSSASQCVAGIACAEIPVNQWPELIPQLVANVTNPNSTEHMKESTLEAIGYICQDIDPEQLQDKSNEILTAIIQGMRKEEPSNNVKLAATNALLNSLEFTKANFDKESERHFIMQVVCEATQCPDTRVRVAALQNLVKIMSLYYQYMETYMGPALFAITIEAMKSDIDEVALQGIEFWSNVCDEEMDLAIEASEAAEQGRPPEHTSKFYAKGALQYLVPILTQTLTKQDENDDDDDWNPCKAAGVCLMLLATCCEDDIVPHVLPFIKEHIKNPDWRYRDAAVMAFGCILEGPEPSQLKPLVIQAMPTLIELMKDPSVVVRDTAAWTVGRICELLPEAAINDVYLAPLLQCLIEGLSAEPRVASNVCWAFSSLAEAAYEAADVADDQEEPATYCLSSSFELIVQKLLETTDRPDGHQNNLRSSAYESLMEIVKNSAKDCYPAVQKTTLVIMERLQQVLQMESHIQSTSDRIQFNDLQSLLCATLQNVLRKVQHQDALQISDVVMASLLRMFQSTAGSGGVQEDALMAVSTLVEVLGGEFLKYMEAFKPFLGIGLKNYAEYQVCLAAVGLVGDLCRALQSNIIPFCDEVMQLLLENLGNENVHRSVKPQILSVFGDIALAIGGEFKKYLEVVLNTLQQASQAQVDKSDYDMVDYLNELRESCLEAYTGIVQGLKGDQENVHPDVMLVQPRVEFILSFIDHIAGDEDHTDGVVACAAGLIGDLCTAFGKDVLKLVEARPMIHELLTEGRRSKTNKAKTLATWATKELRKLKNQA
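FRET biosensor (snurportin 1 IBB flanked by EYFP and cerulean), 50 nM, with compound 5 min, then 0.125 microM importin beta in PBS, 1 mM DTT, 0.02% Tween-20, 0.1% BSA. CFP/YFP ratio read after 45 min at room temperature; pre-read flags interference.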
A549 viability: A549 cytotoxicity, counter-screen for Nrf2 inhibitors; Potency, µM (top dose mostly 46 µM), for inactives: top-dose activity change, negative = cytotoxicity, usual class: inhibitors; hit rate 0.16% among 390,000; AID 504648; A549 ARE-Fluc cells, CellTiter-Fluor viability, 18-24 h; also: % is scaled to controls: 0 for no effect and ±100 for the full control effect
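A549 ARE_Fluc cells in 5% FBS OPTI-MEM were exposed to compounds in concentration-response for 18-24 h at 37 deg C. Viability was read by CellTiter-Fluor fluorescence (Ex 405/Em 525) after 30 min, before the luciferase read.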
Rango release inh: prevents RanGTP from dissociating the Rango-importin beta complex; Biochemical FRET Rango-importin beta, RanGTP-induced dissociation; hit rate 0.071% among 340,000; AID 540253; O95149+P62826; Potency, µM (titrated, usually from 46.1 µM), inactives show at the highest dose activity change, negative = inhibition; calls by dose curve; also: % of control where 0% means no effect; nearly all actives have a fitted effect of over 45% in size
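Two FRET readings bracket the reaction: one 5 min after compound meets Rango–importin beta, another 45 min after RanGTP-RCC1 (0.6 uM Ran, 0.2 uM RCC1, 2 mM GTP) is added. Only the second defines inhibition.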
Nrf2 inh: Nrf2 pathway inhibition; A549 ARE-Fluc reporter, luciferase luminescence, 18-24 h; Potency, µM (doses to about 46 µM), without a hit: at the top dose activity change, negative = inhibition, actives largely listed as inhibitors; hit rate 2.1% among 360,000; also: % is scaled to controls: 0 for no effect and ±100 for the full control effect; nearly all actives have a fitted effect of over 60% in size
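Two sequential reads on A549 ARE_Fluc cells exposed to compound for 18-24 h: a CellTiter-Fluor fluorescence read for viability, then a luciferase luminescence read for Nrf2/ARE activity.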
Nrf2 ARE act: activators of Nrf2 (ARE) signaling | Potency, µM (titrated, usually from 46.1 µM), for inactives: at the highest dose activation, hits mostly activators | AID 624171 | hit rate 0.31% among 410,000 | AREc32 ARE-luciferase reporter (MCF7-derived line), luminescence, 24 h; also: % of control where 0% means no effect; nearly all actives have a fitted effect of over 65% in size
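Each well held 1000 AREc32 cells, which were incubated with compound for 24 hr at 37 deg C after overnight attachment, and ARE reporter activity was quantified by firefly luciferase luminescence.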
Active calls of the source: *; ! = repeats disagree; [ ] = another dose, or the depositor's remark. Unless noted, calls follow the shape of the dose curve; as a rule, active = well fitted curve in the direction sought with a large enough effect; inconclusive = small, poorly fitted or top-dose-only effect, or another doubt; inactive = no such curve, though single readings can be large; an effect the other way counts as inactive or inconclusive. Potency is read from the fitted curve at half-maximal effect.

For O=S(=O)(Nc1nc2ccccc2nc1Nc1cccc(S(=O)(=O)N2CCCCC2)c1)c1ccccc1 the results were Rango complex inh inconclusive, A549 viability inconclusive, Rango release inh -15.1%, Nrf2 inh 11.6µM* and Nrf2 ARE act 0.4%.
`O=C(c1ccc(Cl)c(S(=O)(=O)N2CCCC2)c1)N1CCN(c2ccccc2)CC1` gave Rango complex inh -0.6%, A549 viability -15.0%, Rango release inh inconclusive, Nrf2 inh 14.6µM* and Nrf2 ARE act 2.1%.
COc1ccc(NC(=O)c2ccc(-c3nc(CSc4ccc(C)cc4)c(C)o3)cc2)cc1Cl was read as A549 viability -13.0%, Nrf2 inh 23.1µM* and Nrf2 ARE act 0.1%.
For COc1cccc(C)c1NC(=O)C(OC(=O)CNC(=O)c1ccccc1)c1ccccc1 (centres undefined) the results were A549 viability 0.2% and Nrf2 inh 16.7%.
Screening Cc1ccc(N(C)S(=O)(=O)c2ccc(C)cc2)cc1 returned Rango complex inh 0.5%, A549 viability 4.1%, Rango release inh -1.2%, Nrf2 inh -1.3% and Nrf2 ARE act -0.3%.
For CN(CC(=O)Nc1cccc(S(=O)(=O)N2CCOCC2)c1)CC(=O)Nc1ccc(Cl)c(C(F)(F)F)c1 the results were Rango complex inh 3.6%, A549 viability inconclusive, Rango release inh 4.7%, Nrf2 inh 20.6µM* and Nrf2 ARE act 2.6%.
Screening Nc1ccc(Sc2cnn(-c3ccccc3)c(=O)c2Cl)cc1 returned Rango complex inh 0.8%, A549 viability -6.5%, Rango release inh 1.9%, Nrf2 inh 3.7% and Nrf2 ARE act 15.8µM*.
Screening Cn1cnc([N+](=O)[O-])c1S(=O)(=O)c1cccc(Cl)c1 returned Rango complex inh -2.6%, A549 viability -7.7%, Rango release inh 10.8%, Nrf2 inh -17.4% and Nrf2 ARE act -3.0%.
`Cc1cc(C)c(C)c(C(=O)CSc2nnc(-c3ccc4[nH]c(C)c(C)c4c3)o2)c1C` gave Rango complex inh 0.1%, A549 viability inconclusive, Rango release inh -1.6%, Nrf2 inh 11.6µM* and Nrf2 ARE act -0.6%.
O=C(Cc1cccc2ccccc12)Nc1ccc(-c2cc3ccccc3oc2=O)cc1 was read as Rango complex inh inconclusive, A549 viability -6.1%, Rango release inh inconclusive, Nrf2 inh 5.8µM* and Nrf2 ARE act -3.0%.
Screening COc1ccc(S(=O)(=O)NCCc2nnc3ccc(SCC(=O)Nc4nc(C)cs4)nn23)cc1 returned Rango complex inh -3.8%, A549 viability -0.1%, Rango release inh 25.4%, Nrf2 inh 3.1% and Nrf2 ARE act 0.5%.
CCOC(=O)N1CCN(C(=O)c2ccc(S(=O)(=O)Nc3ccc(C)cc3)cc2)CC1 was read as Rango complex inh -4.0%, A549 viability -16.2%, Rango release inh 0.2%, Nrf2 inh 10.3µM* and Nrf2 ARE act 0.2%.
CC1=NN(c2ccccc2)C(=O)C1C(=O)c1ccc(Cl)cc1 (centres undefined) was read as Rango complex inh -0.2%, A549 viability inconclusive, Rango release inh 14.9%, Nrf2 inh 18.4µM* and Nrf2 ARE act -0.1%.
`COc1ccc(OC2CCN(S(=O)(=O)c3ccc(C(C)=O)cc3)CC2)cc1` gave Rango complex inh 0.1%, A549 viability -1.6%, Rango release inh -2.0%, Nrf2 inh 20.6µM* and Nrf2 ARE act -0.6%.
Screening CCC(=O)NC(c1ccco1)c1cc(Cl)c2c(c1O)NCCC2 (centres undefined) returned A549 viability -3.1% and Nrf2 inh -6.3%.
COC(=O)c1ccc(Cn2cnc3c(cnn3-c3ccc(C)c(C)c3)c2=O)o1 was read as Rango complex inh -1.2%, A549 viability -15.0%, Rango release inh -16.3%, Nrf2 inh 23.1µM* and Nrf2 ARE act -0.1%.
O=C1c2ccccc2CCCC12N=NCC2c1cccc2ccccc12 (centres undefined) was read as Rango complex inh -1.2%, A549 viability -4.2%, Rango release inh -25.3%, Nrf2 inh 16.4µM* and Nrf2 ARE act -0.5%.
For CCOC(=O)Cc1csc(NC(=O)Nc2cccc(OC)c2)n1 the results were Rango complex inh -0.6%, A549 viability 5.9%, Rango release inh -17.5%, Nrf2 inh -15.4% and Nrf2 ARE act 4.8%.
O=C(c1ccccn1)N(Cc1ccco1)C1(C(=O)NC2CCCC2)CCCCC1 was read as Rango complex inh 0.2%, A549 viability -10.0%, Rango release inh -10.9%, Nrf2 inh -3.2% and Nrf2 ARE act 0.1%.
For COc1ccc(N(C)S(=O)(=O)c2cccc(C(=O)Nc3nc4ccccc4[nH]3)c2)cc1 the results were Rango complex inh -2.4%, A549 viability -7.7%, Rango release inh 0.7%, Nrf2 inh 23.1µM* and Nrf2 ARE act 5.5%.
For O=C(c1ccc(Cl)c(S(=O)(=O)N2CCCCC2)c1)N1CCN(c2ccccc2)CC1 the results were Rango complex inh 0.3%, A549 viability -18.0%, Rango release inh 9.4%, Nrf2 inh 23.1µM* and Nrf2 ARE act -0.6%.
COc1ccc(OC2CCN(S(=O)(=O)c3ccc(F)cc3)CC2)cc1 was read as Rango complex inh 1.3%, A549 viability 17.9%, Rango release inh 16.1%, Nrf2 inh -25.0% and Nrf2 ARE act 0.1%.
`CC(Cc1ccccc1)=NNc1ccc([N+](=O)[O-])cc1[N+](=O)[O-]` gave Rango complex inh 5.1%, A549 viability inconclusive, Rango release inh -16.4%, Nrf2 inh 23.1µM* and Nrf2 ARE act 3.0%.
`CCc1cc2c(Sc3nc4ccccc4s3)ncnc2s1` gave Rango complex inh 4.4%, A549 viability 0.5%, Rango release inh -3.4%, Nrf2 inh inconclusive and Nrf2 ARE act inconclusive.
O=C(COC(=O)C12CC3CC(CC(Cl)(C3)C1)C2)NCc1ccco1 was read as A549 viability -1.7% and Nrf2 inh 2.3%.
For CC(=NNC(=S)Nc1cccc(C)c1)c1ccccn1 the results were Rango complex inh inconclusive, A549 viability -25.4%, Rango release inh 11.8%, Nrf2 inh inconclusive and Nrf2 ARE act 6.6%.
Nc1nc(SCc2ccc(Cl)cc2Cl)nc2nc3c(cc12)CCCC3 was read as Rango complex inh -1.0%, A549 viability -16.1%, Rango release inh 0.4%, Nrf2 inh 23.1µM* and Nrf2 ARE act 4.4%.
`COc1ccc(CCC(=O)Nc2ccc(OC)c(S(=O)(=O)N3CCCCC3)c2)cc1` gave Rango complex inh 1.4%, A549 viability inconclusive, Rango release inh 1.8%, Nrf2 inh 16.4µM* and Nrf2 ARE act -0.5%.
Cc1ccc(S(=O)(=O)N2CCc3ccccc3C2)cc1 was read as Rango complex inh 4.7%, A549 viability 19.7%, Rango release inh -17.1%, Nrf2 inh -23.4% and Nrf2 ARE act 3.1%.
N#CC1=C(N)N2C(=C(C#N)C1c1ccc(Br)cc1)Nc1ccccc12 (centres undefined) was read as Rango complex inh inconclusive, A549 viability inconclusive, Rango release inh inconclusive, Nrf2 inh 11.6µM* and Nrf2 ARE act -1.2%.
O=C1Cc2cc(S(=O)(=O)N3CCN(c4cccc(C(F)(F)F)c4)CC3)ccc2N1 was read as A549 viability 13.0%[92.2 µM] and Nrf2 inh 5.8%[92.2 µM].
Screening Cc1ccc(NC(=O)CCn2c(=O)c3cccn3c3ccccc32)c(Cl)c1 returned A549 viability 4.9%, Nrf2 inh -14.0% and Nrf2 ARE act 5.1%.
For COc1ccc(CCNC(=O)CCc2cn(Cc3ccccc3Cl)c3ccccc23)c(OC)c1 the results were A549 viability -4.9%, Nrf2 inh inconclusive and Nrf2 ARE act -0.7%.
